Test results taken from PubChem BioAssay (NCATS).
Where “and” joins values, the source holds several entries; their conditions need not be identical. Identical values can stand only once. Records with an inconclusive call do not appear. Calls of active or inactive are those of the source. Calls follow the shape of the dose curve; as a rule, active = well fitted curve in the direction sought with a large enough effect; inconclusive = small, poorly fitted or top-dose-only effect, or another doubt; inactive = no such curve, though single readings can be large; an effect the other way counts as inactive or inconclusive.

Legend:
[1] = biological target: Glutathione peroxidase 1 (Homo sapiens) (UniProt P07203); experiment: Primary qHTS Assay for Inhibitors of Recombinant Selenoprotein Glutathione Peroxidase 1 (GPX1) (AID 1845191); also: nearly all actives have a fitted effect of over 65% in size; as to activity, negative = inhibition: % is scaled to controls: 0 for no effect and ±100 for the full control effect
Glutathione peroxidase 1 (Homo sapiens), sequence (P07203 whole entry, looked up): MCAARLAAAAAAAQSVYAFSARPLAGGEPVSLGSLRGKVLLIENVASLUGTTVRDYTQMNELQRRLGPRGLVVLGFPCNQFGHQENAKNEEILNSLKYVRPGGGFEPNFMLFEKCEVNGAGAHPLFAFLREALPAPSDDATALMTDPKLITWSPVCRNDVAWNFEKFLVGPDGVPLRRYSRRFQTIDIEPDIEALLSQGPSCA
Outline: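 Recombinant GPX1 (10 nM final) was preincubated with compound for 30 min at room temperature, then reacted with 1 mM GSH, 0.5 mM CHP, 0.5 mM NADPH and 100 nM glutathione reductase; NADPH fluorescence (340/450 nm) was read at 0 and 15 min.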

[2] = biological target: Phospholipid hydroperoxide glutathione peroxidase GPX4 (Homo sapiens) (UniProt P36969); experiment: Primary qHTS Assay for Inhibitors of Recombinant Selenoprotein Glutathione Peroxidase 4 (GPX4) (AID 1845192); also: nearly all actives have a fitted effect of over 65% in size; as to activity change, negative = inhibition: series mostly up to about 50 µM; % is scaled to controls: 0 for no effect and ±100 for the full control effect
Phospholipid hydroperoxide glutathione peroxidase GPX4 (Homo sapiens), sequence (P36969 whole entry, looked up): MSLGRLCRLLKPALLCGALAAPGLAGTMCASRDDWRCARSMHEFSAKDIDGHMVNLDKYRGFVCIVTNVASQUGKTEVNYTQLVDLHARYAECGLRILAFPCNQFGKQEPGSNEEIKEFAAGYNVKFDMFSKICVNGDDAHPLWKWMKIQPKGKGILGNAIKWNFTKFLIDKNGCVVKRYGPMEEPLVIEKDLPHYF
Outline: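 GR-coupled readout: 100 nM GR, 1 mM GSH, 0.5 mM NADPH; NADPH fluorescence (ex 340/em 450 nm) read at t=0 and after 15 min RT. GPX4 200 nM, preincubated 30 min with compound; substrate 0.5 mM CHP.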

[3] = biological target: Luciferin 4-monooxygenase (Photinus pyralis) (UniProt P08659); experiment: Primary firefly luciferase (FLuc) qHTS assay for identification of artifact compounds. (AID 1845220); also: nearly all actives have a fitted effect of over 60% in size;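 as to activity change, negative = inhibition: series mostly up to about 54 µM; plate controls were DMSO vehicle for no effect and no enzyme for full effect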
Outline: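 In this counter-screen for luciferase artifacts, test compounds met substrate (10 uM each luciferin and ATP) before 10 nM enzyme started the reaction. Light output was measured 5 min later.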

[4] = Primary fluorescence-based thiol-reactive (MSTI) qHTS assay for identification of artifact compounds. (AID 1845221); also: nearly all actives have a fitted effect of over 65% in size; also: potency is read from the fitted curve at half-maximal effect;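 as to activity change, negative = thiol reactive: series mostly up to about 54 µM; thiol-reactive compounds lower the probe fluorescence signal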
Outline: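 Thiol-reactive compounds detected by quenching of 4 uM MSTI fluorescence (525/598 nm) after 1 h room-temperature dark incubation in PBS pH 7.4, 2% DMSO. qHTS titration; percent inhibition Hill-fitted against Acetyl-MSTI/MSTI controls.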

[5] = test system: Nanoluciferase (engineered Oplophorus gracilirostris luciferase); experiment: Primary Nanoluciferase (NLuc) qHTS assay for identification of artifact compounds. (AID 1845222); also: potency is read from the fitted curve at half-maximal effect;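 as to activity, negative = inhibition: NLuc secreted into diluted conditioned medium of S16 cells; series mostly up to about 54 µM; 0% = DMSO and -100% = no enzyme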
Outline: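 Using secreted nanoluciferase in S16 culture medium (0.22 um filtered, 1:55 dilution), compounds were preincubated 15 min at RT. Signal was generated with Nano-Glo reagent (1:100) over 5 min.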

[6] = Primary redox qHTS assay for identification of artifact compounds. (AID 1845223);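 also: 0% = DMSO and 100% = reference compound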
Outline: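 Amplex Red (25 uM) and HRP (250 mU/mL) in HBSS, with compounds for 15 min, then 250 uM DTT for 30 min, room temperature, dark. Fluorescence 525/598 nm read; normalized to DMSO and 10 uM DA3003; Hill fit.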

CCn1nnnc1NCc1ccc(C(C)C)cc1
inactive: Potency [1] | Potency [2] | Potency [3] | Potency [4] | Potency [5] | Potency [6]

COC1=CC(=O)O[C@@H](/C=C/c2ccccc2)[C@@H]1O
inactive: Potency [1] | Potency [2] | Potency [3] | Potency [4] | Potency [5] | Potency [6]

CC[C@H](/C=C/[C@@H](C)[C@H]1CC[C@H]2[C@@H]3CC=C4C[C@@H](O)CC[C@]4(C)[C@H]3CC[C@]12C)C(C)C
inactive: activity, negative = inhibition [1] -3.99% [at 4.49 µM] | activity change, negative = inhibition [2] 1.85% [at 4.52 µM] | activity change, negative = inhibition [3] 2.1% [at 6.45 µM] | activity change, negative = thiol reactive [4] -7.95% [at 6.41 µM] | activity, negative = inhibition [5] 1.22% [at 6.45 µM] | redox activity (% of DA3003) [6] -0.124% [at 6.41 µM]

C[C@]12CCC(=O)C=C1[C@@H](O)C[C@@H]1[C@@H]2[C@@H](O)C[C@@]2(C)[C@H]1CC[C@]2(O)C(=O)CO
inactive: Potency [1] | Potency [2] | Potency [3] | Potency [4] | Potency [5] | Potency [6]

COc1c(C)c(C(=O)c2ccc(N)c(C(=O)O)c2)n2ccccc12
inactive: Potency [1] | Potency [2] | Potency [3] | Potency [6]
active: Potency [4] 4.74 µM and 5.32 µM | Potency [5] 9.53 µM

Cc1ncc([N+](=O)[O-])n1CC(O)CN1CCOCC1 (stereo not given)
inactive: Potency [1] | Potency [2] | Potency [3] | Potency [4] | Potency [5] | Potency [6]

C/C=C1\[C@H](O[C@@H]2O[C@H](CO)[C@@H](O)[C@H](O)[C@H]2O)OC=C(C(=O)OC)[C@H]1CC(=O)OC
inactive: Potency [1] | Potency [2] | Potency [3] | Potency [4] | Potency [5] | Potency [6]

COc1c(C)c(OCC=C(C)C)cc2c1C(=O)NC2=O
inactive: Potency [1] | Potency [2] | Potency [3] | Potency [4] | Potency [5] | Potency [6]

COc1ccc([C@@H]2N[C@H](C(=O)O)Cc3c2[nH]c2ccccc32)cc1CN1CCN(c2ccccc2F)CC1
inactive: Potency [1] | Potency [2] | Potency [3] | Potency [4] | Potency [5] | Potency [6]

C[C@@H]1CCC2C(C)(C)[C@H](O)CC[C@]2(C)[C@@]12Cc1c(O)cc3c(c1O2)CN(CCO)C3=O (stereo not given in full)
inactive: Potency [1] | Potency [2] | Potency [3] | Potency [4] | Potency [5] | Potency [6]

CC1(CO)CC[C@]2(C(=O)O[C@@H]3O[C@H](CO)[C@@H](O)[C@H](O)[C@H]3O)CC[C@]3(C)C(=CCC4[C@@]5(C)C[C@H](O)[C@H](O[C@@H]6OC[C@@H](O)[C@H](O)[C@H]6O)[C@@](C)(CO)C5CC[C@]43C)C2C1 (stereo not given in full)
inactive: Potency [1] | Potency [2] | activity change, negative = inhibition [3] 4.3% [at 11.6 µM] | activity change, negative = thiol reactive [4] 76.2% [at 11.5 µM] | activity, negative = inhibition [5] 0% [at 11.6 µM] | redox activity (% of DA3003) [6] 6.69% [at 11.5 µM]

O=C(O)[C@H]1CCCC[C@H]1C(=O)N1CCc2ccccc2[C@H]1CN1C(=O)c2ccccc2C1=O
inactive: Potency [1] | Potency [2] | Potency [3] | Potency [4] | Potency [5] | Potency [6]

CC1=C2CC3OC3(C)CCC3OC3(C)CC2OC1=O (stereo not given)
inactive: Potency [1] | Potency [2] | Potency [3] | Potency [4] | Potency [5] | Potency [6]

CC1(CO)CC2C(O)C(=O)C3(CO)CC3(C)C2C1 (stereo not given)
inactive: Potency [1] | Potency [2] | Potency [3] | Potency [4] | Potency [5] | Potency [6]

Cc1ccc(Sc2cncc3sc(C(N)=O)cc23)cc1
inactive: Potency [1] | Potency [2] | Potency [3] | Potency [4] | Potency [5] | Potency [6]

C=C1[C@@H]2CC[C@@]3(C)[C@H](c4ccoc4)OC(=O)C[C@]13O[C@H]1CC(=O)C(C)(C)[C@H](CC(=O)OC)[C@]12C
inactive: Potency [1] | Potency [2] | Potency [3] | Potency [4] | Potency [5] | Potency [6]

CC1=CC(=O)CC(C)(C)C1CCC(C)OC1OC(COC(=O)c2cc(O)c(O)c(O)c2)C(O)C(O)C1O (stereo not given)
active: Potency [4] 1.16 µM
inactive: Potency [1] | Potency [2] | Potency [3] | Potency [5] | Potency [6]

C[C@]12CCC[C@](C)(C(=O)O)C1CCC13C=C(CO)C(CCC12)C3 (stereo not given in full)
inactive: Potency [1] | Potency [2] | Potency [3] | Potency [4] | Potency [5] | Potency [6]

CC(C)(O)C1=CCC23COC(C2)C(O)(C(=O)O)CCC13 (stereo not given)
inactive: Potency [1] | Potency [2] | Potency [3] | Potency [4] | Potency [5] | Potency [6]

C[C@@H]1O[C@@H](O[C@H]2[C@H](OC(=O)C34CCC5(C)C(=CCC6C7(C)CC(O)C(O[C@@H]8O[C@H](C(=O)O)[C@@H](O)[C@H](O)[C@H]8O)C(C)(C(=O)O)C7CCC65C)C3CC(C)(C)CC4O)O[C@H](C)[C@@H](O)[C@@H]2O)[C@H](O)[C@@H](O[C@@H]2OC[C@](O)(CO)[C@H]2O[C@@H]2O[C@H](CO)[C@@H](O)[C@H](O)[C@H]2O)[C@H]1O (stereo not given in full)
inactive: activity, negative = inhibition [1] -10.2% [at 9.52 µM] | activity change, negative = inhibition [2] -4.3% [at 9.73 µM] | activity change, negative = inhibition [3] -0.148% [at 11.6 µM] | activity change, negative = thiol reactive [4] 44.4% [at 11.5 µM] | activity, negative = inhibition [5] 0% [at 11.6 µM] | redox activity (% of DA3003) [6] 3.71% [at 11.5 µM]
